Data on 25 compounds can be found in PubChem BioAssay (NCATS).

Records with an inconclusive call do not appear. Unmarked numbers belong to inactive results. Calls come from the whole dose curve; as a rule, active = well fitted curve in the direction sought with a large enough effect; inconclusive = small, poorly fitted or top-dose-only effect, or effect the other way, or another doubt; inactive = no such curve, though single readings can be large or run the other way.

The target in the test is Transient receptor potential cation channel subfamily V member 1 (Homo sapiens) (UniProt Q8NER1). As to the kind of experiment: HTS Assay for Compounds that Act as Enhancers of the Vanilloid Receptor 1 (AID 488979). Note: 0% is about no effect. Particulars: TRPV1-expressing cells, enhancer of channel activity, stimulated with capsaicin at EC20; series mostly up to 41.7 µM; activity change, positive = enhancement: at the top concentration. The source says: The transient receptor potential ion channel, family V, number 1, (TRPV1) is one of the most important molecular transducers of painful stimuli and a potential target for analgesic drug development. Although recent clinical trials with orthosteric antagonists have not produced a successful drug because of a hyperthermia side effect and their tendency to block thermal noxious pain, this ion channel is undeniably well placed in the pain pathway, and the idea of blocking pain signals before they enter the CNS is an excellent concept and of proven efficacy when TRPV1 agonists are used. We propose a new approach involving allosteric modulation to impose an activity-dependent constraint within the context of inflammation and tissue damage that would alter the responsiveness of the channel in a way that an orthosteric vanilloid antagonist cannot achieve. We believe that the allosteric modulator approach has not been explored for this target.
Sequence of Transient receptor potential cation channel subfamily V member 1 (Homo sapiens) (Q8NER1 whole entry, looked up): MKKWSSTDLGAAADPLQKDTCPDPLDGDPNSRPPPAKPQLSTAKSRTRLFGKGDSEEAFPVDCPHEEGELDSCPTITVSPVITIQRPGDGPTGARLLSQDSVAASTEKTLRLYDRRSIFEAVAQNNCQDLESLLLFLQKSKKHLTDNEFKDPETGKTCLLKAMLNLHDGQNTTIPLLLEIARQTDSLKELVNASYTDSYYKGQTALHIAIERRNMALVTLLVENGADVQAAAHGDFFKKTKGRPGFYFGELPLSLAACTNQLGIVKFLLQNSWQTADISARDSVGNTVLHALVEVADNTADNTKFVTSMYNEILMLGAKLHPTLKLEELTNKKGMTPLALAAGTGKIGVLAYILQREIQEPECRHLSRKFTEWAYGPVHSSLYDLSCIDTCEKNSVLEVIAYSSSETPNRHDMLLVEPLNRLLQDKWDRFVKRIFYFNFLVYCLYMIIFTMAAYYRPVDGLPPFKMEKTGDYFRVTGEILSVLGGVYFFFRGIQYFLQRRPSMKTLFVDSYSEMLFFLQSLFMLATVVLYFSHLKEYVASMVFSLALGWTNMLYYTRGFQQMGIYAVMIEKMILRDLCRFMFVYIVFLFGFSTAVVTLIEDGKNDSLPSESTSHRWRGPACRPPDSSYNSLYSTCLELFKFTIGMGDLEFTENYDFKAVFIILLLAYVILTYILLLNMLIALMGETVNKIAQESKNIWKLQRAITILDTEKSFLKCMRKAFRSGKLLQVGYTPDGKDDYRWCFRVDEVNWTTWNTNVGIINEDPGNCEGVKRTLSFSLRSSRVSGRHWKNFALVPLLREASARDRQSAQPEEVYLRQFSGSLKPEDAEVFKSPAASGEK
The main goal of this proposal is to identify additional, new, potent allosteric modulators of TRPV1 that can be used to investigate TRPV1 function. Our recent report provides evidence of proof of concept, but the compounds are just at the edge of utility in terms of potency. […] The question of whether they can be used as analgesic agents is complex, but if suitable compounds are identified then testing for analgesic properties will be conducted.
Upon TRPV1 activation in TRPV1 cells, the channel opens and extracellular cations flow through the channel into the cytosol. A calcium binding dye (Fluo-8) becomes fluorescent when bound to calcium. This dye is pre-loaded into cells and is used as a marker for calcium influx.
The amount of accumulated calcium is precisely quantified using the FDSS kinetic reader and the calcium dye.
For the HTS assay, freshly prepared cells are plated at a density of 2000/well in 3 ul medium in 1536-well plates and cultured overnight at 35.5C. Cells will be loaded with 1 ul of the homogeneous calcium dye (ABD Bioquest) at room temperature for 40 to 90 minutes. Plates will be loaded into the FDSS kinetic reader and a 1 sec / cycle for 10 second baseline signal will be measured. Compound library will then be added with a pintool at 23 nl and measured kinetically for 3 minutes. This portion of the read is considered the agonist portion of the screen. Following the 3 minutes of incubation, an on board pipettor will deliver 1 ul of capsaicin for a final concentration equal to the EC20. Signal will be measured kinetically for an additional 2 minutes. This portion of the read is considered the allosteric enhancer portion of the screen.
The FDSS reader has a standard filter set capable of measuring calcium bound Fluo-8 (ex=480 and em=520 nm).
As for `CCCn1c(=O)c2[nH]c(-c3ccc(OCC(=O)Nc4ccc(C#N)cc4)cc3)nc2n(CCC)c1=O`, the “activity change, positive = enhancement” value was -5.98%.

For `CCCCCCCCCCCCC/C=C/[C@@H](O)[C@@H](N)CO`, the “activity change, positive = enhancement” value was -3.67%.

For the compound `COc1[nH]c2ccc(F)cc2c1C(=O)OCC1CCN(CCNS(C)(=O)=O)CC1`, the “activity change, positive = enhancement” value was -6.11%.

`Cc1cccc(/C=C/c2ccccc2)n1`: the “activity change, positive = enhancement” value was -24.6%.

Take `CC(C)=CCC/C(C)=C/CC/C(C)=C/CSc1ccccc1C(=O)O`: the “activity change, positive = enhancement” value was 15.5%.

As for `COc1ccccc1NC(=O)Nc1nc(-c2cccnc2)nc2ccccc12`, the “activity change, positive = enhancement” value was -1.31%.

On to `Cn1cnc2c(NC3CCCC3)ncnc21`, for which the “activity change, positive = enhancement” value is 4.32%.

For `Oc1cc2c(c(Cl)c1O)CCNCC2c1ccccc1` (stereo not given), the “activity change, positive = enhancement” value was 10.3%.

`CN(C)CCCCSC(=N)N`: the “activity change, positive = enhancement” value was -2.03%.

Take `N#C/C(=C\c1ccc(O)c(O)c1)C(=O)Nc1ccccc1`: the “activity change, positive = enhancement” value is 13.7%.

As for `S=C(Nc1ccccc1)Nc1nccs1`, the “activity change, positive = enhancement” value is -5.32%.

`Cc1cccc(C)c1NC(=O)C[N+](C)(C)C`: the “activity change, positive = enhancement” value is -3.1%.

As for `COc1ccc2c(c1)c(CC(=O)N1CCOCC1)c(C)n2C(=O)c1ccc(Cl)cc1`, the “activity change, positive = enhancement” value was 8.78%.

With `Nc1c(S(=O)(=O)O)cc(Nc2ccc(Nc3nc(Cl)nc(Nc4ccc(S(=O)(=O)O)cc4)n3)c(S(=O)(=O)O)c2)c2c1C(=O)c1ccccc1C2=O`, the “activity change, positive = enhancement” value was 17.3%.

Take `NCCNS(=O)(=O)c1cccc2cnccc12`: the “activity change, positive = enhancement” value was -1%.

As to `COc1cc2c(cc1C(F)(F)F)N(C(=O)Nc1cc(F)cc(-c3cccnc3)c1)CC2`, the “activity change, positive = enhancement” value was 11.8%.

In the case of `C[N+](C)(C)CCC(=O)c1cccc2ccccc12`, the “activity change, positive = enhancement” value was 19.1%.

As for `O=C(OCCN1CCCCC1)c1c[nH]c2ccccc12`, the “activity change, positive = enhancement” value was 13.5%.

Regarding `COC(=O)c1c(-c2cc(OC)c(OC)c(OC)c2)c2ccnc(OCc3ncccn3)c2c(=O)n1Cc1ccnc(C)c1`, the “activity change, positive = enhancement” value is 14.2%.

As for `O=C(Nc1cc(C(=O)Nc2ccc(S(=O)(=O)O)cc2S(=O)(=O)O)cc(C(=O)Nc2ccc(S(=O)(=O)O)cc2S(=O)(=O)O)c1)Nc1cc(C(=O)Nc2ccc(S(=O)(=O)O)cc2S(=O)(=O)O)cc(C(=O)Nc2ccc(S(=O)(=O)O)cc2S(=O)(=O)O)c1`, the “activity change, positive = enhancement” value was 1.1%.

For `C/C=C1\C(=O)CC2C3CCC4=CC(=O)CC[C@]4(C)C3CC[C@]12C` (stereo not given in full), the “activity change, positive = enhancement” value is -7.63%.

On to `NC(CCC(=O)NCS(=O)(=O)O)C(=O)O` (stereo not given), for which the “activity change, positive = enhancement” value is -4.29%.

For `CC(N)=NCc1cccc(CN)c1`, the “activity change, positive = enhancement” value is -6.16%.

`O=Nc1c(-c2c(O)[nH]c3ccccc23)[nH]c2ccccc12`: the “activity change, positive = enhancement” value was -29.3%.

In the case of `O=C(O)c1cc(=O)c2ccc(Cl)cc2[nH]1`, the “activity change, positive = enhancement” value is 3.85%.
